Data: ChEMBL document CHEMBL4513216, “Probing the Open Global Health Chemical Diversity Library for Multistage-Active Starting Points for Next-Generation Antimalarials” (ACS Infect Dis, 2020)
In all, about 69,000 compounds went through this assay and about 8,600 (12%) showed an effect of 50% or more. The sample holds strong results, similar compounds and a random draw of the others, so the mix is not that of the screen.

The compounds below were run on Plasmodium berghei (assay: Screen against P. berghei liver stage (PbLuc), transformed with Luciferase, at 10uM). Settings: tested at 10 uM.
Format: functional, HepG2

| Compound | INHIBITION |
| --- | --- |
| COc1cc(OC)c(C2CC(=O)Oc3cc(C)[nH]c(=O)c32)cc1OC (stereo not drawn) | 4.07% |
| CN(C(=O)c1ccccc1F)[C@@H]1CC[C@@H](O)[C@@H]1O | 34.1% |
| O=C([C@H]1C[C@H]2OCC[C@H]2N(Cc2ccoc2)C1)N1CCCCO1 | 88.2% |
| O=C(O)[C@@H]1CN(C2CCOCC2)C[C@H]1C1CC1 | 25.1% |
| COc1cccc(C(=O)N2C[C@@H](CN(C)CCO)[C@@H](CO)C2)c1C | 20.6% |
| CC(CCn1cccn1)Nc1ccc(-c2nccn2C)nn1 (stereo not drawn) | 48.5% |
| C[C@@H](N)C(=O)N1CC2(CCNCC2)c2cc(Cl)ccc21 | 33.4% |
| Cn1ccc2c(-c3cc(N)nc(N4CCOCC4)n3)ccnc21 | 18.8% |
| CCOCCCC(=O)N1CCCC1c1nc(-c2ccccc2F)c[nH]1 (stereo not drawn) | 29.5% |
| CCCC(NC(=O)c1ccccc1Br)c1nnn[nH]1 (stereo not drawn) | 43.1% |
| Cc1nc(C)n(CC2CCCN(CC(=O)Nc3cc(C)on3)C2)n1 (stereo not drawn) | -18.945% |
| CC1CCN(C(=O)c2cc(NC(=O)c3ccccc3)n(C)n2)CC1 | 26.4% |
| Fc1cnc(N2C[C@@H](OCC3CCOCC3)[C@H]3OCCC[C@H]32)nc1 | 44.4% |
| CC(C)Nc1cc(N2CCCC3(CN(C)C(=O)O3)C2)ncn1 (stereo not drawn) | 17.4% |
| CCN1CCc2cc(-c3cncn3CCNC3CCS(=O)(=O)C3)ccc21 (stereo not drawn) | 27.6% |
| O=C(C1CCCC1)N1CC2(CCCN(C3COC3)C2)Cc2ccccc21 (stereo not drawn) | -0.621% |
| Cc1nccn1-c1cc(CNC(=O)NCC2CCCO2)ccn1 (stereo not drawn) | -2.33% |
| CCC(CNC(=O)NC1CCN(C)CC1)Oc1ccccc1Cl (stereo not drawn) | 89.6% |
| COCCN(CCOC)C(=O)Nc1cc(C(F)(F)F)c[nH]c1=O | 12.7% |
| CNS(=O)(=O)c1cccc(CNc2ccc(C#N)cn2)c1 | -14.9% |
| CC(C)(C)C(Cn1cccn1)NC(=O)c1ccco1 (stereo not drawn) | 35.2% |
| O=C(NCC1(O)COCCN(Cc2cccc(O)c2)C1)c1cnccn1 (stereo not drawn) | -25.3% |
| c1ccc(Cc2nnc(CN3CCCCC3Cn3cncn3)o2)cc1 (stereo not drawn) | 24% |

| Compound | INHIBITION |
| --- | --- |
| Oc1cc(C2CCNCC2)nc(-c2ccsc2)n1 | -33.6% |
| CC(=O)N(Cc1noc(C)n1)C1CCN(Cc2ccc(C#N)cc2)C1 (stereo not drawn) | 27.4% |
| CSCC[C@@H](CO)Nc1ccc(-c2nc(C3CC3)no2)cn1 | 54.4% |
| CN1CCN(c2ccc(NCc3ccsc3)cn2)CC1 | 69.3% |
| CCn1c(Cn2cncn2)nnc1C1CCN(Cc2ccccn2)CC1 | 3.88% |
| Cc1csc2c(N3CCNC(C(=O)Nc4ccc(F)cc4)C3)ncnc12 (stereo not drawn) | 62.8% |
| CSc1ccc(CNC(c2ccccc2)c2nccn2C)cc1 (stereo not drawn) | 79.1% |
| COc1ccc2c(c1)CCCN(C(C)C(=O)NC(C)C)C2 (stereo not drawn) | -9.87% |
| NC(=O)C1CCN(Cc2cc3c(cc2Br)OCCO3)C1 (stereo not drawn) | 71.3% |
| O=C(NC1CC1)N1CCc2ccc(=O)n(CCN3CCCC3)c2CC1 | 61.5% |
| CCS(=O)(=O)N(C)C1CCN(c2cccc(F)c2C(C)=O)CC1 | -9.35% |
| O=C(NC1CCCC1)N1CC[C@H]2[C@H]1CCN2c1nncs1 | 26% |
| CCN(C)S(=O)(=O)N1CCCC(c2cccc(C(=O)O)c2)C1 (stereo not drawn) | -5.38% |
| c1csc(CN2C[C@H]3CCC[C@@]3(COCC3CCOCC3)C2)n1 | 49.7% |
| CCOCC1CN(Cc2ccsc2)Cc2cnn(C)c21 (stereo not drawn) | 36.2% |
| Cc1nc2c(c(NCC(O)c3ccccc3Cl)n1)CCNCC2 (stereo not drawn) | -32.6% |
| CCCC(=O)NCCCn1ncc2c(C)cccc21 | 2.69% |
| O=C(NCC(Cc1cccc(F)c1)N1CCCC1=O)C1CCCC1 (stereo not drawn) | 0.923% |
| CCS(=O)(=O)CCN(C)Cc1cc(C)ccc1OC | 21.1% |
| CCn1cc(NC(=O)NCC(O)COc2cccc(F)c2)cn1 (stereo not drawn) | 23.2% |
| O=C(c1ccc2c(c1)OCO2)N1CCCC(n2ccnc2)C1 (stereo not drawn) | -9.37% |
| CN(Cc1cccc(Cl)c1)S(=O)(=O)N1CCOCC1 | -14.2% |
| CCC1CCCN(Cc2nc(N)c3ccccc3n2)C1 (stereo not drawn) | 36.75% |

| Compound | INHIBITION |
| --- | --- |
| CCOC(=O)C1(Cc2cccc(Cl)c2)CCCN(Cc2ncc[nH]2)C1 (stereo not drawn) | 46.7% |
| Cc1ccc(C(=O)N2CCOC(c3nc(-c4ncccn4)no3)C2)cc1 (stereo not drawn) | 11.1% |
| FC(F)(F)c1ccccc1CCC1CCCN(Cc2cscn2)C1 (stereo not drawn) | 76.7% |
| COc1cccc(COc2nc(C(C)C)no2)c1 | 17.4% |
| O=C(CCN1CCOC(Cn2cccn2)C1)NC1CCCCC1 (stereo not drawn) | -107% |
| CN(CC1CCN(CCO)CC1)CC(O)c1ccc(F)c(F)c1 (stereo not drawn) | 49.9% |
| CC(C)c1noc(CCCC(=O)NC(C)c2nnc3n2CCC3)n1 (stereo not drawn) | 50.2% |
| c1ccn2c(SCC3CN=C(N4CCOCC4)S3)ncc2c1 (stereo not drawn) | 0.705% |
| Cc1nc(CN(C)C2CCN(CCc3cnn(C)c3)C2)no1 (stereo not drawn) | 11.2% |
| CCOCC1CN(Cc2ccc(OC)cc2)Cc2nn(C)cc21 (stereo not drawn) | 30.7% |
| CCOCC(=O)N1CCc2c(ncnc2N2CCOCC2)C1 | -68.2% |
| CN(C)C(=O)CN1C[C@H]2CC[C@@H](C1)N(C(=O)Cc1ccccc1Cl)C2 | 25.1% |
| COCc1nc2cc(NCc3sc(C)nc3C)ccc2o1 | 65.4% |
| CCCc1cc(C(=O)N[C@H](C)[C@@H](O)c2ccc(O)cc2)n(C)n1 | 20.3% |
| CN(CCN1CCN(c2ccccc2)CC1)C(=O)Nc1ccccn1 | 45.4% |
| O=C(Nc1cc(CCC2CCN(CCO)CC2)ccn1)c1ccccn1 | 52.8% |
| CN(C)CCN1CC[C@@H]2O[C@@H](COCC(=O)N3CCCC3)CC[C@@H]21 | 29% |
| CC(=O)N1CCc2ncc(CNC(=O)C3CCC3)n2CC1 | 15.4% |
| c1ccc(C2CCCN(c3ncnc4c3CCNC4)CC2)cc1 (stereo not drawn) | 83.9% |
| Cc1ccc(N2CCC3(CC2)CC(OCC(C)C)C3)nn1 | 31.2% |
| Cn1cc(CC2CCN(C(=O)NCc3csc(C4CC4)n3)C2)cn1 (stereo not drawn) | 11.8% |
| O=C(NC1CC1)[C@@H]1CCO[C@@H]2CCN(Cc3ccco3)C[C@H]21 | 18.3% |
